Screening data (PubChem BioAssay)
HIF-2a inh: HIF-2a reporter inhibitors, primary screen, luminescence, 786-0 RCC cells; 786-0 RCC cells HIF-2a reporter, luciferase luminescence, overnight; inhibition, % at 18.8 µM; 0.72% of 360,000 active;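 active = inhibition of the luminescence signal of 40% or more relative to plate controls, in a single-dose primary screen at 18.75 µM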
Peg3 promoter: Peg3 promoter-driven luciferase inhibitors, primary screen, cell-based, HeLa, luciferase luminescence. inhibition, % at 20 µM. 1.7% of 360,000 active. HeLa PEG-Prom luciferase reporter, overnight;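 active = inhibition of at least 50% at 20 µM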
MITF TRPM1 inh: inhibitors of MITF-dependent TRPM1 promoter reporter, primary screen, cell-based, SK-MEL-5, single point, luciferase; inhibition, % at 12.5 µM; SK-MEL-5 TRPM1 promoter luciferase, 24 h; 0.83% of 330,000 active;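 active = mean inhibition across replicates of 60% or more, whatever share of single replicates reaches that level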
Beta2AR agonist: beta2AR agonists driving receptor internalization, primary screen, cell-based, FAP fluorogen, flow cytometry | Am2.2-beta2AR cells | response, % (concentration not given with the values) | 0.43% of 340,000 active;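 active = response above a set limit, near 3 SD of response in nonfluorescent compounds, cut at about 42% in these data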
Target sequence (P07550 whole entry, looked up): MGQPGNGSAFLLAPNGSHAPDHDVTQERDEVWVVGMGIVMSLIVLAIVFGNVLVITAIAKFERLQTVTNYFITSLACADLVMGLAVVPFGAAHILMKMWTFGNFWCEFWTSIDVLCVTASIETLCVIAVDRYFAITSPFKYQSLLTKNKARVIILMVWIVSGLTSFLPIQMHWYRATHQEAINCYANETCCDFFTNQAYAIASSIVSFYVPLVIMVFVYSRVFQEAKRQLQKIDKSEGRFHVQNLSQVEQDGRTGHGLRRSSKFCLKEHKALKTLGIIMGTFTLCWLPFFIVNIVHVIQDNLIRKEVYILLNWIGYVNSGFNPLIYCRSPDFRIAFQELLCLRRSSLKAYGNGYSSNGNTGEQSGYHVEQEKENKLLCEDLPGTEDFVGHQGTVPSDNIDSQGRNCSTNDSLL
CF NFkB inh: inhibitors of PAF-induced NF-kB signaling, primary screen, cell-based, GFP fluorescence, uHTS; inhibition, % at 5 µM; 0.86% of 360,000 active; AID 588850, 2011; KKLEB NF-kB-GFP reporter, GFP fluorescence overnight;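 active = at least 50% inhibition at 5 µM, scaled per plate between neutral and stimulator controls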;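 also: PAF is a Pseudomonas aeruginosa culture filtrate used as stimulus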
KKLEB tox: cytotoxicity in KKLEB CF airway cells, primary screen, cytotoxicity control for CF NF-kB inhibitor project, cell-based, uHTS, fluorescence assay plates. KKLEB CF airway cells viability, ATPlite luminescence, overnight; active compounds read low; cells stimulated with P. aeruginosa culture filtrate. activity change (cytotoxicity), % at 5 µM. 0.36% of 360,000 active;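 active = corrected activity change at or below -50% at 5 µM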
HIF-2a conf: HIF-2a reporter inhibitor retest, confirmation, luminescence, 786-0 RCC cells | inhibition, % at 18.8 µM | shares compounds with HIF-2a inh | HIF-2a luciferase reporter luminescence, overnight | AID 651580, 2012 | 56% of 1,800 active;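 active = mean inhibition across four replicates of at least 40 percent at the single tested concentration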
HIF-1a counter: HIF-1a luciferase reporter signal reduction – MiaPaCa-2 cells, single concentration, counter-screen for HIF-2a inhibitor project, confirmation; shares compounds with HIF-2a inh; MiaPaCa-2 HIF-1a luciferase reporter, desferoxamine, overnight; inhibition, % at 18.8 µM; 72% of 1,800 active; AID 651589, 2012;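 active = mean inhibition of the reporter signal across four replicates at the single tested dose of 50% or more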
Numbers stand for hits; n = inactive; u = inconclusive; x = not tested or not shown. Compounds with a hit are over-represented: about 2.8% of the library has one in this group of screens.

SMILES	HIF-2a inh	Peg3 promoter	MITF TRPM1 inh	Beta2AR agonist	CF NFkB inh	KKLEB tox	HIF-2a conf	HIF-1a counter
CCOc1ccccc1NC(=O)c1ccc(C(=O)Nc2ccccc2OCC)nc1	n	n	n	n	n	n	x	x
COc1ccc(-c2cc(N)n(S(=O)(=O)c3c(F)c(F)c(F)c(F)c3F)n2)cc1OC	86.3	109.7	98.0	n	n	n	99.5	104.0
COCc1c(C#N)c(NCCc2ccc(F)cc2)nc(C)c1[N+](=O)[O-]	n	n	n	n	n	n	x	x
COc1ccc(CN2CCC[C@]3(N[C@H](c4ccccc4)[C@@H]4C(=O)N(Cc5ccccc5)C(=O)[C@@H]43)C2=O)cc1	n	n	x	x	n	n	x	x
CC(C)OC(=O)N(C)C[C@@H]1OCc2cnnn2CCCC(=O)N([C@H](C)CO)C[C@H]1C	n	n	x	x	n	n	x	x
Cc1cc(C)cc(OCC(=O)NCC2CCCO2)c1 (stereo not drawn)	52	n	n	n	n	n	69	70
COC(=O)COc1ccc(S(=O)(=O)N2CCN(c3ccccc3F)CC2)cc1C	53	n	n	n	n	n	n	n
C/C=C/c1cccc(-c2nc(C(=O)N3CCN(C)CC3)cc3c2[C@@H](CCO)N(C(=O)NC(C)C)C3)c1	n	x	x	x	x	x	x	x
CCOc1cc(/C=N/NC(=O)c2cc(-c3cccc(OC)c3)nc3ccccc23)ccc1O	n	n	x	n	n	n	x	x
O=C(/C=C/[C@H]1O[C@@H](n2cnc3c(NC(=O)c4ccccc4)ncnc32)[C@H](O)[C@@H]1O)NCC(c1ccccc1)c1ccccc1	n	n	x	x	n	n	x	x
CC(C)(C)NC(=O)CSc1ncnc2c1nnn2Cc1ccccc1Cl	48	n	n	n	n	n	n	n
CCOC(=O)CCc1ccc(NC(=O)/C=C/c2ccc([N+](=O)[O-])o2)cc1	91	n	u	n	n	n	54	107
COc1cccc(CNc2ncnc3ccc(-c4c(C)noc4C)cc23)c1	n	n	n	n	n	n	x	x
COC(=O)N/N=C/c1ccc(OS(=O)(=O)c2ccc(C)cc2)c(OC)c1	n	n	n	n	n	n	x	x
Cc1nc(-[n+]2nc(-c3ccncc3)nn2-c2ccccc2)sc1C	n	n	x	x	n	n	x	x
CCCNC(=O)C1(C)CCCN(C(=O)Cc2ccc(OC)c(OC)c2)C1 (stereo not drawn)	n	n	x	x	n	n	x	x
CN(C)CCNC(=O)c1cccc(-c2cc(NC=O)c3ncc(-c4cccc(C(F)(F)F)c4)n3c2)c1	95	98	x	x	n	n	n	106
NC(=O)c1ccc(Cl)c2ccccc12	58.2	n	n	n	n	n	n	n
Clc1cccc(-c2ccc3nccn3c2)c1Cl	n	n	x	x	n	n	x	x
COc1ccc(CN2CCC[C@]3(N[C@H](c4ccc(C)cc4)[C@@H]4C(=O)N(Cc5ccccc5)C(=O)[C@@H]43)C2=O)cc1	n	n	x	x	n	n	x	x
O=C(CNC(=S)N(Cc1ccccc1)Cc1ccccc1F)NCc1ccccc1	n	n	n	n	n	n	x	x
Cc1ccc(Sc2c([N+](=O)[O-])c(=O)n(C)c3ccccc23)cc1	51.5	n	n	n	n	n	n	86.7
